Laboratory results reported in PubChem BioAssay AID1159580 (chemical genetic matrix, 2015).
The whole screen tested about 5,500 compounds, of which about 2,000 (36%) were called active. Inconclusive results (about 18%) are left out. No stated cut-off is given here; in the data, active means normalized growth mostly below about 0.91 (no sharp cut-off); inconclusive means no clear call, values can overlap the other calls; inactive means mostly above about 0.92. The list shows a part of the results.

Assay: chemical genetic growth profiling, strain panel (AID 1159580);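 further: tested at 20 µM; growth read once vehicle control cultures reached saturation at 30 °C; 1 = growth at the plate median or of vehicle wells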
Details: S. cerevisiae deletion strains, growth OD

Measured: normalized growth

COc1ccc2ccc(=O)oc2c1CC=C(C)C
inactive: locus YAL021C, strain ccr4, stronger effect = lower value 1.02 | locus YBR171W, strain sec66, stronger effect = lower value 0.896 | locus YDL005C, strain med2, stronger effect = lower value 0.948 | locus YDL185W, strain tfp1, stronger effect = lower value 0.928 | locus YDR069C, strain doa4, stronger effect = lower value 1.03 | locus YDR195W, strain ref2 1.02 | locus YDR297W, strain sur2, stronger effect = lower value 0.934 | locus YDR334W, strain swr1, stronger effect = lower value 0.936 | locus YDR335W, strain msn5, stronger effect = lower value 0.95 | locus YEL037C, strain rad23, stronger effect = lower value 0.935 | locus YEL061C, strain CIN8 (second series), stronger effect = lower value 0.921 | locus YER015W, strain faa2, stronger effect = lower value 0.935 | locus YER111C, strain swi4, stronger effect = lower value 0.942 | locus YFR010W, strain ubp6, stronger effect = lower value 0.923 | locus YGL173C, strain kem1, stronger effect = lower value 0.94 | locus YHR027C, strain rpn1, stronger effect = lower value 0.957 | locus YIL073C, strain SPO22, stronger effect = lower value 0.85 | locus YJL095W, strain BCK1 (second series), stronger effect = lower value 0.936 | locus YJL115W, strain asf1, stronger effect = lower value 0.967 | locus YJL154C, strain vps35, stronger effect = lower value 0.944 | locus YJL168C, strain set2, stronger effect = lower value 0.941
active: locus YAL026C, strain drs2, stronger effect = lower value 0.883 | locus YAL030W, strain snc1, stronger effect = lower value 0.92 | locus YBL061C, strain skt5, stronger effect = lower value 0.912 | locus YBR009C, strain hhf1, stronger effect = lower value 0.769 | locus YBR021W, strain FUR4, stronger effect = lower value 0.662 | locus YBR023C, strain chs3, stronger effect = lower value 0.843 | locus YBR229C, strain ROT2, stronger effect = lower value 0.885 | locus YBR231C, strain swc5, stronger effect = lower value 0.866 | locus YBR279W, strain paf1, stronger effect = lower value 0.929 | locus YCL011C, strain gbp2, stronger effect = lower value 0.787 | locus YCL016C, strain dcc1, stronger effect = lower value 0.891 | locus YCL029C, strain bik1, stronger effect = lower value 0.826 | locus YCL061C, strain MRC1, stronger effect = lower value 0.835 | locus YCL069W, strain vba3, stronger effect = lower value 0.919 | locus YCR088W, strain abp1, stronger effect = lower value 0.915 | locus YDL035C, strain GPR1, stronger effect = lower value 0.794 | locus YDL040C, strain nat1, stronger effect = lower value 0.91 | locus YDL074C, strain BRE1, stronger effect = lower value 0.752 | locus YDL101C, strain DUN1, stronger effect = lower value 0.768 | locus YDL192W, strain arf1, stronger effect = lower value 0.794 | locus YDR001C, strain nth1, stronger effect = lower value 0.909 | locus YDR101C, strain arx1, stronger effect = lower value 0.823 | locus YDR137W, strain rgp1, stronger effect = lower value 0.715 | locus YDR159W, strain sac3, stronger effect = lower value 0.771 | locus YDR162C, strain NBP2, stronger effect = lower value 0.645 | locus YDR318W, strain mcm21, stronger effect = lower value 0.741 | locus YDR388W, stronger effect = lower value 0.89 | locus YDR392W, strain spt3, stronger effect = lower value 0.396 | locus YDR502C, strain sam2, stronger effect = lower value 0.788 | locus YEL003W, strain gim4, stronger effect = lower value 0.832 | locus YEL061C, strain CIN8, stronger effect = lower value 0.774 | locus YER016W, strain bim1, stronger effect = lower value 0.91 | locus YER110C, stronger effect = lower value 0.873 | locus YER155C, strain BEM2 (second series), stronger effect = lower value 0.434 | locus YER155C, strain BEM2, stronger effect = lower value 0.657 | locus YER167W, strain BCK2, stronger effect = lower value 0.561 | locus YGL078C, strain dbp3, stronger effect = lower value 0.917 | locus YGL086W, strain mad1, stronger effect = lower value 0.844 | locus YGL167C, strain pmr1, stronger effect = lower value 0.908 | locus YGL227W, strain vid30, stronger effect = lower value 0.875 | locus YGL240W, strain doc1, stronger effect = lower value 0.701 | locus YGL248W, strain PDE1, stronger effect = lower value 0.704 | locus YGL253W, strain hxk2, stronger effect = lower value 0.818 | locus YGR135W, strain pre9, stronger effect = lower value 0.75 | locus YGR252W, strain gcn5, stronger effect = lower value 0.583 | locus YHR013C, strain ard1, stronger effect = lower value 0.801 | locus YHR030C, strain SLT2, stronger effect = lower value 0.831 | locus YHR079C, strain IRE1 (second series), stronger effect = lower value 0.896 | locus YHR094C, strain hxt1, stronger effect = lower value 0.898 | locus YHR129C, strain ARP1, stronger effect = lower value 0.741 | locus YHR142W, strain chs7, stronger effect = lower value 0.739 | locus YHR200W, strain rpn10, stronger effect = lower value 0.812 | locus YIL066C, strain RNR3, stronger effect = lower value 0.622 | locus YIL125W, strain kgd1, stronger effect = lower value 0.888 | locus YIR030C, strain dcg1, stronger effect = lower value 0.841 | locus YJL092W, strain hpr5, stronger effect = lower value 0.896 | locus YJL095W, strain BCK1, stronger effect = lower value 0.566 | locus YJL129C, strain trk1, stronger effect = lower value 0.866 | locus YJL134W, strain LCB3, stronger effect = lower value 0.921 | locus YJL164C, strain tpk1, stronger effect = lower value 0.883 | locus YJL166W, strain qcr8, stronger effect = lower value 0.803 | locus YJL187C, strain SWE1 (second series), stronger effect = lower value 0.783
